Reference: PubChem BioAssay (NCATS)
Results filed as inconclusive are left out. Calls of active or inactive are those of the source. The call rests on the fitted dose curve; in most records, active means well fitted cell-killing curve with a large enough effect; inconclusive means small, poorly fitted or top-dose-only effect; inactive means flat fitted curve, though single readings scatter.

Columns and labels:
[1] = Cell Viability - LYMP2-009 (AID 968); further: series mostly up to about 92 µM; nearly all actives have a fitted effect of over 55% in size
[2] = Cell Viability - LYMP2-011 (AID 969); further: nearly all actives have a fitted effect of over 60% in size
In short: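 2500 cells/well, 5 hr 37 C; compound added, 24 hr 37 C; CellTiter-Glo 30 min RT; luminescence. qHTS concentration-response, Hill-equation AC50. Tetraoctylammonium bromide positive control.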

[3] = Cell Viability - LYMP2-013 (AID 970); further: series mostly up to about 92 µM; nearly all actives have a fitted effect of over 55% in size
In short: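 qHTS; 2500 lymphoblastoid cells/well; 5 hr 37 C settle; cpd 24 hr 37 C; CellTiter-Glo, 30 min RT; luminescence. AC50 = Hill fit.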

[4] = Cell Viability - LYMP2-015 (AID 971); further: nearly all actives have a fitted effect of over 55% in size
In short: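 Luminescent ATP read-out (CellTiter-Glo) served as the viability measure after lymphoblastoid cells were exposed to compounds for 24 hours at 37 C. Concentration-response data were fitted with the Hill equation to give AC50.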

[5] = Cell Viability - LYMP2-017 (AID 972); further: series mostly up to about 92 µM; nearly all actives have a fitted effect of over 55% in size
In short: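 2500 cells/well, 5 h 37 C; cpd 24 h 37 C in complete medium; CellTiter-Glo, 30 min RT; luminescence (ATP). AC50 via Hill fit, qHTS.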

[6] = Cell Viability - LYMP2-019 (AID 973); further: nearly all actives have a fitted effect of over 55% in size
In short: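 Luminescent ATP read-out (CellTiter-Glo, 30 min room temperature) served as the viability measure after 24 hr treatment of lymphoblastoid cells at 37 C. Concentration-response data were fitted to the Hill equation for AC50.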

[7] = Cell Viability - LYMP2-021 (AID 974)
In short: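 Plate 2500 lymphoblastoid cells per well and incubate 5 hr at 37 C. Add compounds over a concentration range and incubate 24 hr at 37 C. Add CellTiter-Glo, wait 30 min at room temperature, read luminescence.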

[8] = Cell Viability - LYMP2-023 (AID 975)
In short: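 2500 cells/well, 5 hr 37 C; cpd 24 hr 37 C; CellTiter-Glo, 30 min RT; luminescence. qHTS conc-response, Hill fit -> AC50. Pos ctrl tetraoctylammonium bromide.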

[9] = Cell Viability - LYMP2-025 (AID 976); further: series mostly up to about 92 µM
In short: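 Seed 2500 LYMP2-025 cells/well; 5 hr at 37 C; add compound; 24 hr at 37 C; add CellTiter-Glo; 30 min RT; read luminescence. AC50 from Hill-modelled concentration-response.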

[10] = Cell Viability - LYMP2-002 (AID 977);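 further: series mostly up to about 92 µM; compound exposure lasted 24 h at 37 °C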
In short: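 Human lymphoblastoid LYMP2-002 cells, 2500 per well, exposed to compounds for 24 h at 37 C in complete medium; viability read as intracellular ATP by CellTiter-Glo luminescence, AC50 from Hill fits.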

Measured: outcome

CC(=O)Nc1cccc(O)c1
inactive: all assays above

CC(=O)NS(=O)(=O)c1ccc(N)cc1
inactive: all assays above

O=C(c1ccccc1)C(O)c1ccccc1 (configuration not stated)
inactive: all assays above

Cc1cc(=O)[nH]c(=S)[nH]1
inactive: all assays above

CC1CC(OC(=O)c2ccccc2O)CC(C)(C)C1 (configuration not stated)
inactive: all assays above

Nc1ccc(S(=O)(=O)c2ccc(N)cc2)cc1
inactive: all assays above

Cc1c(N(C)C)c(=O)n(-c2ccccc2)n1C
inactive: all assays above

C=CCNC(N)=S
inactive: all assays above

FC(F)(F)C(Cl)Br (configuration not stated)
inactive: all assays above

CCCCCCCC(=O)OCC(COC(=O)CCCCCCC)OC(=O)CCCCCCC
inactive: all assays above

Cc1cc(C)nc(NS(=O)(=O)c2ccc(N)cc2)n1
inactive: all assays above

CCN(CC)C(=O)c1cccc(C)c1
inactive: all assays above

CCCCOC(=O)c1ccc(N)cc1
inactive: all assays above

CCCCCC(N)=O
inactive: all assays above

O=C1c2cccc(O)c2C(=O)c2c(O)cccc21
inactive: [1] | [3] | [7]

CC(=O)Nc1ccc(C(=O)O)cc1
not listed: [4]
inactive: all other assays above

O=C(O)CCCCC1CCSS1 (configuration not stated)
inactive: all assays above

CC(=O)Nc1ccccc1
inactive: all assays above

O=C1C(c2[nH]c3ccccc3c2O)=Nc2ccccc21
inactive: all assays above

CC(=O)OCC(COC(C)=O)OC(C)=O
inactive: all assays above

COc1ccc(O)cc1
inactive: all assays above

CCCC(O)C(CC)CO (configuration not stated)
inactive: all assays above
